Screen size: about 5,500 compounds; about 2,000 (36%) were called active. About 18% were inconclusive and are not listed. No stated cut-off is given here; in the data, active means normalized growth mostly below about 0.91 (no sharp cut-off); inconclusive means no clear call, values can overlap the other calls; inactive means mostly above about 0.92. The list shows a part of the results.
Assay: chemical genetic growth profiling, strain panel (AID 1159580);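 further: tested at 20 µM; growth read once vehicle control cultures reached saturation at 30 °C; 1 = growth at the plate median or of vehicle wells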
Conditions: growth OD

Measured: normalized growth

Fc1ccc(C(c2ccccc2)(c2ccccc2F)n2ccnc2)cc1 (stereo unspecified)
inactive: S. cerevisiae deletion strains, locus YOL012C, strain htz1 0.208
active: S. cerevisiae deletion strains, locus YAL013W, strain DEP1, stronger effect = lower value 0.0872 | S. cerevisiae deletion strains, locus YBR021W, strain FUR4, stronger effect = lower value 0.19 | S. cerevisiae deletion strains, locus YBR229C, strain ROT2, stronger effect = lower value 0.0785 | S. cerevisiae deletion strains, locus YCL029C, strain bik1, stronger effect = lower value 0.0815 | S. cerevisiae deletion strains, locus YDL035C, strain GPR1, stronger effect = lower value 0.0631 | S. cerevisiae deletion strains, locus YDL074C, strain BRE1, stronger effect = lower value 0.147 | S. cerevisiae deletion strains, locus YDL101C, strain DUN1, stronger effect = lower value 0.0698 | S. cerevisiae deletion strains, locus YDL134C, strain PPH21, stronger effect = lower value 0.0588 | S. cerevisiae deletion strains, locus YDL185W, strain tfp1, stronger effect = lower value 0.0581 | S. cerevisiae deletion strains, locus YDL192W, strain arf1, stronger effect = lower value 0.0867 | S. cerevisiae deletion strains, locus YDR101C, strain arx1, stronger effect = lower value 0.0775 | S. cerevisiae deletion strains, locus YDR150W, strain NUM1, stronger effect = lower value 0.0798 | S. cerevisiae deletion strains, locus YDR162C, strain NBP2, stronger effect = lower value 0.0536 | S. cerevisiae deletion strains, locus YDR318W, strain mcm21, stronger effect = lower value 0.082 | S. cerevisiae deletion strains, locus YDR388W, stronger effect = lower value 0.0787 | S. cerevisiae deletion strains, locus YDR502C, strain sam2, stronger effect = lower value 0.079 | S. cerevisiae deletion strains, locus YEL061C, strain CIN8, stronger effect = lower value 0.063 | S. cerevisiae deletion strains, locus YER110C, stronger effect = lower value 0.112 | S. cerevisiae deletion strains, locus YER155C, strain BEM2, stronger effect = lower value 0.097 | S. cerevisiae deletion strains, locus YER167W, strain BCK2, stronger effect = lower value 0.0563 | S. cerevisiae deletion strains, locus YGL078C, strain dbp3, stronger effect = lower value 0.111 | S. cerevisiae deletion strains, locus YGL086W, strain mad1, stronger effect = lower value 0.0673 | S. cerevisiae deletion strains, locus YGL248W, strain PDE1, stronger effect = lower value 0.0531 | S. cerevisiae deletion strains, locus YGR078C, strain PAC10, stronger effect = lower value 0.0703 | S. cerevisiae deletion strains, locus YGR135W, strain pre9, stronger effect = lower value 0.0937 | S. cerevisiae deletion strains, locus YGR229C, strain SMI1, stronger effect = lower value 0.0699 | S. cerevisiae deletion strains, locus YGR252W, strain gcn5, stronger effect = lower value 0.179 | S. cerevisiae deletion strains, locus YHR030C, strain SLT2, stronger effect = lower value 0.0565 | S. cerevisiae deletion strains, locus YHR079C, strain IRE1 (second series), stronger effect = lower value 0.0811 | S. cerevisiae deletion strains, locus YHR094C, strain hxt1, stronger effect = lower value 0.0819 | S. cerevisiae deletion strains, locus YHR129C, strain ARP1, stronger effect = lower value 0.0647 | S. cerevisiae deletion strains, locus YHR200W, strain rpn10, stronger effect = lower value 0.101 | S. cerevisiae deletion strains, locus YIL066C, strain RNR3, stronger effect = lower value 0.054 | S. cerevisiae deletion strains, locus YIL073C, strain SPO22, stronger effect = lower value 0.128 | S. cerevisiae deletion strains, locus YIL125W, strain kgd1, stronger effect = lower value 0.14 | S. cerevisiae deletion strains, locus YIR030C, strain dcg1, stronger effect = lower value 0.0795 | S. cerevisiae deletion strains, locus YJL095W, strain BCK1, stronger effect = lower value 0.0549 | S. cerevisiae deletion strains, locus YJL134W, strain LCB3, stronger effect = lower value 0.0651 | S. cerevisiae deletion strains, locus YJL168C, strain set2, stronger effect = lower value 0.0832 | S. cerevisiae deletion strains, locus YJL187C, strain SWE1 (second series), stronger effect = lower value 0.0603 | S. cerevisiae deletion strains, locus YJR043C, strain POL32, stronger effect = lower value 0.0763 | S. cerevisiae deletion strains, locus YJR075W, strain HOC1, stronger effect = lower value 0.0813 | S. cerevisiae deletion strains, locus YKL009W, strain mrt4, stronger effect = lower value 0.4 | S. cerevisiae deletion strains, locus YKL068W, stronger effect = lower value 0.178 | S. cerevisiae deletion strains, locus YKL085W, strain MDH1 (second series), stronger effect = lower value 0.126 | S. cerevisiae deletion strains, locus YKL085W, strain MDH1, stronger effect = lower value 0.126 | S. cerevisiae deletion strains, locus YKL190W, strain CNB1, stronger effect = lower value 0.0509 | S. cerevisiae deletion strains, locus YKR001C, strain vps1, stronger effect = lower value 0.0897 | S. cerevisiae deletion strains, locus YLR039C, strain RIC1, stronger effect = lower value 0.191 | S. cerevisiae deletion strains, locus YLR058C, strain SHM2, stronger effect = lower value 0.0587 | S. cerevisiae deletion strains, locus YLR102C, strain apc9, stronger effect = lower value 0.0876 | S. cerevisiae deletion strains, locus YLR262C, strain YPT6, stronger effect = lower value 0.23 | S. cerevisiae deletion strains, locus YLR268W, strain sec22, stronger effect = lower value 0.0794 | S. cerevisiae deletion strains, locus YLR330W, strain CHS5, stronger effect = lower value 0.0657 | S. cerevisiae deletion strains, locus YLR342W, strain FKS1 (second series), stronger effect = lower value 0.0856 | S. cerevisiae deletion strains, locus YLR371W, strain rom2, stronger effect = lower value 0.0813 | S. cerevisiae deletion strains, locus YLR418C, strain cdc73, stronger effect = lower value 0.127 | S. cerevisiae deletion strains, locus YML016C, strain PPZ1, stronger effect = lower value 0.0591 | S. cerevisiae deletion strains, locus YML032C, strain rad52, stronger effect = lower value 0.104 | S. cerevisiae deletion strains, locus YML124C, strain tub3, stronger effect = lower value 0.0796 | S. cerevisiae deletion strains, locus YMR078C, strain ctf18, stronger effect = lower value 0.101 | S. cerevisiae deletion strains, locus YMR223W, strain ubp8, stronger effect = lower value 0.0885 | S. cerevisiae deletion strains, locus YMR263W, strain SAP30, stronger effect = lower value 0.108 | S. cerevisiae deletion strains, locus YMR307W, strain GAS1, stronger effect = lower value 0.129 | S. cerevisiae deletion strains, locus YNL067W, strain RPL9B, stronger effect = lower value 0.0623 | S. cerevisiae deletion strains, locus YNL128W, strain TEP1, stronger effect = lower value 0.0794 | S. cerevisiae deletion strains, locus YNL153C, strain GIM3, stronger effect = lower value 0.0592 | S. cerevisiae deletion strains, locus YNL233W, strain BNI4, stronger effect = lower value 0.0673 | S. cerevisiae deletion strains, locus YNL250W, strain rad50, stronger effect = lower value 0.133 | S. cerevisiae deletion strains, locus YNL271C, strain bni1, stronger effect = lower value 0.114 | S. cerevisiae deletion strains, locus YNL298W, strain CLA4, stronger effect = lower value 0.0847 | S. cerevisiae deletion strains, locus YNL307C, strain MCK1, stronger effect = lower value 0.0726 | S. cerevisiae deletion strains, locus YNL322C, strain KRE1, stronger effect = lower value 0.0639 | S. cerevisiae deletion strains, locus YNR052C, strain pop2, stronger effect = lower value 0.0915 | S. cerevisiae deletion strains, locus YOL006C, strain TOP1, stronger effect = lower value 0.104 | S. cerevisiae deletion strains, locus YOL147C, strain pex11, stronger effect = lower value 0.0687 | S. cerevisiae deletion strains, locus YOR061W, strain CKA2, stronger effect = lower value 0.077 | S. cerevisiae deletion strains, locus YOR069W, strain VPS5, stronger effect = lower value 0.0662 | S. cerevisiae deletion strains, locus YOR136W, strain idh2, stronger effect = lower value 0.0938 | S. cerevisiae deletion strains, locus YOR144C, strain elg1, stronger effect = lower value 0.076 | S. cerevisiae deletion strains, locus YOR184W, strain ser1, stronger effect = lower value 0.094 | S. cerevisiae deletion strains, locus YOR316C, strain cot1, stronger effect = lower value 0.0765 | S. cerevisiae deletion strains, locus YPL055C, strain LGE1, stronger effect = lower value 0.0913 | S. cerevisiae deletion strains, locus YPL241C, strain CIN2, stronger effect = lower value 0.0643 | S. cerevisiae deletion strains, locus YPR119W, strain clb2, stronger effect = lower value 0.0897 | S. cerevisiae deletion strains, locus YPR141C, strain kar3, stronger effect = lower value 0.24 | S. cerevisiae deletion strains, locus YPR163C, strain tif3, stronger effect = lower value 0.0819 | S. cerevisiae deletion strains, locus YPR167C, strain met16, stronger effect = lower value 0.0807 | S. cerevisiae deletion strains, strain wtn01, stronger effect = lower value 0.1 | S. cerevisiae strains, strain wild type, stronger effect = lower value 0.0558
